Targets with a hit are over-represented here; the source holds about 7,900 in all. About 0.6% of all pairs of compound and target were hits.
Legend:
Experiment in all cases: log2 fold change, soluble protein after heating vs DMSO (PISA); higher = thermal stabilisation; K562 cells, 10 uM, 30 min; active = over 0.2 and 3.5 SD of the protein, either way, in both replicates (recomputed)
[1] = compound: COC1=CC=C(C=C1)CN2C=CC3=C2C=C(C=C3)C(=O)NO
In short: (§1)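 Aliquots of K562 cells (2×10^6 cells/mL) treated with 10 μM compound for 30 min were heated for 3 min over 48°C-58°C. After pooling and extraction in PBS with 0.5% NP-40 at 4°C, soluble protein from a 21,000xg, 90 min spin was quantified by TMTpro 16plex LC-MS/MS with channel sums equalised. Thermal stability is expressed against control samples, from duplicates, as a log2 fold change.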

filanesib = compound: CON(C)C(=O)N1N=C(c2cc(F)ccc2F)S[C@@]1(CCCN)c1ccccc1 [filanesib]
In short: as §1

zotarolimus = compound: CO[C@H]1C[C@@H]2CC[C@@H](C)[C@@](O)(O2)C(=O)C(=O)N2CCCC[C@H]2C(=O)O[C@H]([C@H](C)C[C@@H]2CC[C@H](n3cnnn3)[C@H](OC)C2)CC(=O)[C@H](C)/C=C(\C)[C@@H](O)[C@@H](OC)C(=O)[C@H](C)C[C@H](C)/C=C/C=C/C=C/1C [zotarolimus]
In short: as §1

idasanutlin = compound: COc1cc(C(=O)O)ccc1NC(=O)[C@@H]1N[C@@H](CC(C)(C)C)[C@](C#N)(c2ccc(Cl)cc2F)[C@H]1c1cccc(Cl)c1F [idasanutlin]
In short: as §1

alisertib = compound: COc1cc(Nc2ncc3c(n2)-c2ccc(Cl)cc2C(c2c(F)cccc2OC)=NC3)ccc1C(=O)O [alisertib]
In short: as §1

[2] = compound: COc1cc2nc(-c3cc(F)ccc3O)nc(N[C@@H]3CNC[C@H]3C(C)(C)O)c2cc1OC
In short: as §1

gefitinib = compound: COc1cc2ncnc(Nc3ccc(F)c(Cl)c3)c2cc1OCCCN1CCOCC1 [gefitinib]
In short: as §1

[3] = compound: COc1cccc2cc(-c3nc([C@H]4CC[C@H](C(=O)O)CC4)n4ncnc(N)c34)[nH]c12
In short: as §1

lapatinib = compound: CS(=O)(=O)CCNCc1ccc(-c2ccc3ncnc(Nc4ccc(OCc5cccc(F)c5)c(Cl)c4)c3c2)o1 [lapatinib]
In short: as §1

pictilisib = compound: CS(=O)(=O)N1CCN(Cc2cc3nc(-c4cccc5[nH]ncc45)nc(N4CCOCC4)c3s2)CC1 [pictilisib]
In short: as §1

[4] = compound: CS(=O)(=O)c1ccc(-c2cnc(N)c(C(=O)Nc3ccccc3)n2)cc1
In short: as §1

[5] = compound: C[C@@H]1COCCN1C2=NC(=NC(=C2)C3(CC3)S(=O)(=O)C)C4=C5C=CNC5=CC=C4
In short: as §1

[6] = compound: C[C@H](C1=CC=C(C=C1)C(=O)NC2=C3C=CNC3=NC=C2)N
In short: as §1

duvelisib = compound: C[C@H](Nc1ncnc2nc[nH]c12)c1cc2cccc(Cl)c2c(=O)n1-c1ccccc1 [duvelisib]
In short: as §1

gandotinib = compound: Cc1cc(Nc2cc(CN3CCOCC3)c3nc(C)c(Cc4ccc(Cl)cc4F)n3n2)n[nH]1 [gandotinib]
In short: as §1

tozasertib = compound: Cc1cc(Nc2cc(N3CCN(C)CC3)nc(Sc3ccc(NC(=O)C4CC4)cc3)n2)n[nH]1 [tozasertib]
In short: as §1

[7] = compound: Cc1cc(SCc2sc(-c3ccc(C(F)(F)F)cc3)nc2C)ccc1OCC(=O)O
In short: as §1

doramapimod = compound: Cc1ccc(-n2nc(C(C)(C)C)cc2NC(=O)Nc2ccc(OCCN3CCOCC3)c3ccccc23)cc1 [doramapimod]
In short: as §1

ispinesib = compound: Cc1ccc(C(=O)N(CCCN)[C@@H](c2nc3cc(Cl)ccc3c(=O)n2Cc2ccccc2)C(C)C)cc1 [ispinesib]
In short: as §1

crizotinib = compound: C[C@@H](Oc1cc(-c2cnn(C3CCNCC3)c2)cnc1N)c1c(Cl)ccc(F)c1Cl [crizotinib]
In short: as §1

Measured: log2 fold change

NUDT1 (UniProt P36639)
inactive: [1] 0.043 | filanesib -0.06 | zotarolimus -0.068 | idasanutlin -0.169 | alisertib -0.017 | [2] 0.11 | gefitinib 0.354 | [3] -0.046 | lapatinib -0.016 | pictilisib -0.01 | [4] 0.185 | [5] 0.08 | [6] 0.107 | duvelisib 0.61 | gandotinib -0.167 | tozasertib -0.057 | [7] 0.017 | doramapimod -0.113 | ispinesib 0.012

PAFAH2 (UniProt Q99487)
inactive: [1] -0.025 | filanesib -0.089 | zotarolimus 0.012 | idasanutlin 0.153 | [2] 0.043 | lapatinib -0.037 | [4] 0.005 | crizotinib 0.029 | [6] 0.08 | duvelisib 0.215 | tozasertib -0.011 | [7] -0.057 | doramapimod 0.053 | ispinesib -0.044

NME2P1 (UniProt O60361)
UniProt O60361, sequence (O60361 whole entry, looked up): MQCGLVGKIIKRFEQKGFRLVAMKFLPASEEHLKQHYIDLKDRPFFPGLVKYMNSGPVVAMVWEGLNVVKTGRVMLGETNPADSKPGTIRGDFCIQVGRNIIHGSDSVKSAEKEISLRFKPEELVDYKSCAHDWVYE
inactive: [1] -0.256 | filanesib 0.058 | zotarolimus -0.111 | idasanutlin -0.367 | alisertib -0.089 | [2] 0.122 | gefitinib -0.01 | [3] 0.084 | lapatinib -0.075 | pictilisib -0.041 | [4] -0.093 | crizotinib -0.066 | [5] -0.114 | [6] 0.079 | gandotinib -0.346 | tozasertib -0.012 | doramapimod 0.27 | ispinesib -0.119

NPC1L1 (UniProt Q9UHC9)
inactive: [1] -0.177 | filanesib -0.099 | zotarolimus -0.09 | idasanutlin -0.041 | alisertib -0.144 | [2] 0.079 | gefitinib 0.557 | [3] 0.106 | lapatinib -0.105 | [4] 0.002 | crizotinib -0.07 | [6] -0.044 | duvelisib 0.107 | tozasertib -0.059 | [7] -0.159 | doramapimod 0.033

NFYB (UniProt P25208)
UniProt P25208, sequence (P25208 whole entry, looked up): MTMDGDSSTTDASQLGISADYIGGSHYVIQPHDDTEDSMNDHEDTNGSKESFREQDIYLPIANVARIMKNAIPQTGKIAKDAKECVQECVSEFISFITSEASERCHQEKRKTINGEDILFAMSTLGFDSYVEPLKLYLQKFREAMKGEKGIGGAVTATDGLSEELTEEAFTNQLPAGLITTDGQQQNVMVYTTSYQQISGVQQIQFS
inactive: [1] 0.245 | filanesib -0.036 | zotarolimus -0.024 | idasanutlin 0.066 | alisertib -0.097 | [2] -0.047 | gefitinib 0.039 | [3] 0.02 | lapatinib 0.078 | pictilisib -0.155 | [4] -0.004 | crizotinib 0.069 | [6] -0.084 | duvelisib -0.123 | gandotinib 0.011 | tozasertib 0.085 | [7] -0.124 | doramapimod -0.028 | ispinesib 0.168

OSBPL3 (UniProt Q9H4L5)
UniProt Q9H4L5, sequence (Q9H4L5 whole entry, looked up): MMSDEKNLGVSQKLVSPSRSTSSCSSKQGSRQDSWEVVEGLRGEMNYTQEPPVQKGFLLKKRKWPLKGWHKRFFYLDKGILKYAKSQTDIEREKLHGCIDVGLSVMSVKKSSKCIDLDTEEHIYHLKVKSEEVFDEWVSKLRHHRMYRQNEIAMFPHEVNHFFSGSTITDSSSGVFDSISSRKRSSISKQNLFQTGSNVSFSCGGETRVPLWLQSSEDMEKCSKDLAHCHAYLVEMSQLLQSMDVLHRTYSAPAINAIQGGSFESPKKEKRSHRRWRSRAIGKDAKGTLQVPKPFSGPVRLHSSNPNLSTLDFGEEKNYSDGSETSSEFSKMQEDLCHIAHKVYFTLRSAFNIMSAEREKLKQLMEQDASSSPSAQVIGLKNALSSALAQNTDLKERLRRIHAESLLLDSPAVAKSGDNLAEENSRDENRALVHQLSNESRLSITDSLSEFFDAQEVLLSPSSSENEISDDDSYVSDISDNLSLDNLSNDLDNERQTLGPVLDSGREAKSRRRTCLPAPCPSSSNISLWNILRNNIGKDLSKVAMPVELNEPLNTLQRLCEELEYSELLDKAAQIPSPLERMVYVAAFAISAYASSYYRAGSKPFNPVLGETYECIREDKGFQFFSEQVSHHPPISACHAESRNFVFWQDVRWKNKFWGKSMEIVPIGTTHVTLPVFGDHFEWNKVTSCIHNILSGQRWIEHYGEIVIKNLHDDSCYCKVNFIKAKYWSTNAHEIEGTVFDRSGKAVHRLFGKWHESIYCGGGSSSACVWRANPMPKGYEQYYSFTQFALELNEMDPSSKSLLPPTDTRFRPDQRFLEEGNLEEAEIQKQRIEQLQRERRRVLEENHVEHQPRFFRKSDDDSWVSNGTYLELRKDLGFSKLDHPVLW
inactive: [1] -0.052 | filanesib 0.582 | zotarolimus 0.14 | idasanutlin 0.277 | [2] -0.688 | gefitinib 0.174 | lapatinib 0.391 | [4] 0.245 | crizotinib -0.017 | [5] -0.416 | [6] 0.572 | duvelisib -0.098 | tozasertib 0.198 | [7] 0.063 | doramapimod 0.189 | ispinesib -0.36

NA isoform 3 (UniProt Q4G0T1)
UniProt Q4G0T1, sequence (Q4G0T1 whole entry, looked up): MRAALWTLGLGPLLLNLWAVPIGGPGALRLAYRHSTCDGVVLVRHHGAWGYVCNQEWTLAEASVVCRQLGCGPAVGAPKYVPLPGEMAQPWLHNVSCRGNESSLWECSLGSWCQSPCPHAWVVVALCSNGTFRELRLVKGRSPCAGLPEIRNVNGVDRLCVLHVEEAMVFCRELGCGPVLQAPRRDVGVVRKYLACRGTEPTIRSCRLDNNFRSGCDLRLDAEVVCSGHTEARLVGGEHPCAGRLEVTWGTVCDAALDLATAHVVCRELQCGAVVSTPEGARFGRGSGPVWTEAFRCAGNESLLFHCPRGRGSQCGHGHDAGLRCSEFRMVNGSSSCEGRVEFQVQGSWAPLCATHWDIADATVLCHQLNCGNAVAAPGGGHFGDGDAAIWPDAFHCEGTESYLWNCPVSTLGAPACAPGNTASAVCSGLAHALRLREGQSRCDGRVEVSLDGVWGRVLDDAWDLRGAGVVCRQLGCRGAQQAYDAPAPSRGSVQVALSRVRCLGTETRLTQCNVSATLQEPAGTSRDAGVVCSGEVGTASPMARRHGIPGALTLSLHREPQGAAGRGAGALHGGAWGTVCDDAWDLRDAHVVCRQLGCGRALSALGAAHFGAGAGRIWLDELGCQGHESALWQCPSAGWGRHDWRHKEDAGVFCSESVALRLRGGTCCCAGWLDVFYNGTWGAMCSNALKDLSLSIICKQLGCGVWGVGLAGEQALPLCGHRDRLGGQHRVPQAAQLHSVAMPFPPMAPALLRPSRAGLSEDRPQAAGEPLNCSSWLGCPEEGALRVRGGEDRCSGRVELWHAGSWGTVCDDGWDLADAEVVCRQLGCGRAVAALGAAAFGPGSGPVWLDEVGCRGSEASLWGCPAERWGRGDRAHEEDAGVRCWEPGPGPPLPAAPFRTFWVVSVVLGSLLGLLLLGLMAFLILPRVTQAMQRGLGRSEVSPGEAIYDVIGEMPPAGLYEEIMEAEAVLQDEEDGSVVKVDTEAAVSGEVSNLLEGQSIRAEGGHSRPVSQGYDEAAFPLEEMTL
inactive: [1] -0.007 | filanesib 0.049 | zotarolimus 0.044 | idasanutlin 0.052 | alisertib -0.09 | [2] 0.039 | gefitinib 0.016 | [3] 0.106 | lapatinib 0.112 | [4] 0.023 | crizotinib -0.004 | [6] -0.157 | duvelisib 0.042 | tozasertib 0.005 | [7] -0.001 | doramapimod 0.077 | ispinesib -0.099

MRFAP1 (UniProt Q9Y605)
UniProt Q9Y605, sequence (Q9Y605 whole entry, looked up): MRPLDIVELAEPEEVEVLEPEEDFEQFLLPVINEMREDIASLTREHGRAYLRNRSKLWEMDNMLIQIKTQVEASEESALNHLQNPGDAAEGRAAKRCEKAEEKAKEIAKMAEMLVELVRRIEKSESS
inactive: [1] 0.015 | filanesib -0.012 | zotarolimus -0.018 | idasanutlin 0.173 | alisertib -0.435 | [2] -0.154 | gefitinib -0.036 | [3] 0.157 | lapatinib -0.093 | pictilisib -0.01 | [4] -0.066 | crizotinib -0.142 | [6] -0.048 | duvelisib 0.072 | gandotinib -0.014 | tozasertib 0.027 | [7] -0.023 | doramapimod 0.045 | ispinesib 0.016

NA, A0A2R8Y3M9
inactive: [1] -0.086 | filanesib 0.079 | zotarolimus -0.419 | idasanutlin 0.279 | [2] -0.123 | gefitinib -0.168 | lapatinib -0.037 | pictilisib -0.35 | [4] -0.084 | crizotinib 0.013 | [6] -0.011 | duvelisib -0.299 | gandotinib -0.099 | [7] -0.107 | doramapimod -0.008 | ispinesib -0.125

NAT14 (UniProt Q8WUY8)
UniProt Q8WUY8, sequence (Q8WUY8 whole entry, looked up): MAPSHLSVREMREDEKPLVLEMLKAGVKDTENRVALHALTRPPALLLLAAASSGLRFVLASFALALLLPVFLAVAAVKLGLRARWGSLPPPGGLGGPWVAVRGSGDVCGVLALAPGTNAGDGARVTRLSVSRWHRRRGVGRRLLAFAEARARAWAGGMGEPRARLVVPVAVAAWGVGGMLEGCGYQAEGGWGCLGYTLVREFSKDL
inactive: [1] 0.151 | filanesib -0.001 | zotarolimus 0.107 | idasanutlin -0.041 | alisertib -0.013 | [2] -0.086 | gefitinib -0.016 | [3] 0.12 | lapatinib 0.081 | [4] 0.006 | crizotinib -0.228 | [5] -0.019 | [6] -0.119 | duvelisib 0.03 | tozasertib -0.063 | [7] 0 | doramapimod -0.02
active: ispinesib -0.418

MPHOSPH8 isoform 2 (UniProt Q99549)
inactive: [1] -0.002 | filanesib 0.128 | zotarolimus -0.191 | idasanutlin 0.062 | alisertib -0.016 | [2] 0.032 | [3] 0.125 | lapatinib 0.024 | [4] -0.068 | crizotinib -0.036 | [5] -0.05 | [6] 0.045 | duvelisib -0.006 | tozasertib 0.04 | [7] -0.018 | doramapimod 0.059 | ispinesib 0.18

MTFR1L (UniProt Q9H019)
UniProt Q9H019, sequence (Q9H019 whole entry, looked up): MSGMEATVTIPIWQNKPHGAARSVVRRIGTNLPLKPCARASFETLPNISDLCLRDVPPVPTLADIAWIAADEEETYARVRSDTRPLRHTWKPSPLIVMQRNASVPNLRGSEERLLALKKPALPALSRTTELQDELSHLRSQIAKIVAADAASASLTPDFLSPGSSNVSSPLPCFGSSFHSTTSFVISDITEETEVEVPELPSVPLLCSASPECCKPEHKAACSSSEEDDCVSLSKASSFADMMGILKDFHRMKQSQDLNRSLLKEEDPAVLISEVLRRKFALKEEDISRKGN
inactive: [1] 0.036 | filanesib -0.09 | zotarolimus 0.037 | idasanutlin -0.04 | [2] -0.111 | gefitinib 0.083 | lapatinib 0.044 | pictilisib 0.011 | [4] 0.059 | crizotinib -0.162 | [5] -0.088 | [6] 0.153 | duvelisib -0.146 | gandotinib -0.123 | tozasertib -0.084 | [7] 0.039 | doramapimod 0.042 | ispinesib -0.329

OPHN1 (UniProt O60890)
UniProt O60890, sequence (O60890 whole entry, looked up): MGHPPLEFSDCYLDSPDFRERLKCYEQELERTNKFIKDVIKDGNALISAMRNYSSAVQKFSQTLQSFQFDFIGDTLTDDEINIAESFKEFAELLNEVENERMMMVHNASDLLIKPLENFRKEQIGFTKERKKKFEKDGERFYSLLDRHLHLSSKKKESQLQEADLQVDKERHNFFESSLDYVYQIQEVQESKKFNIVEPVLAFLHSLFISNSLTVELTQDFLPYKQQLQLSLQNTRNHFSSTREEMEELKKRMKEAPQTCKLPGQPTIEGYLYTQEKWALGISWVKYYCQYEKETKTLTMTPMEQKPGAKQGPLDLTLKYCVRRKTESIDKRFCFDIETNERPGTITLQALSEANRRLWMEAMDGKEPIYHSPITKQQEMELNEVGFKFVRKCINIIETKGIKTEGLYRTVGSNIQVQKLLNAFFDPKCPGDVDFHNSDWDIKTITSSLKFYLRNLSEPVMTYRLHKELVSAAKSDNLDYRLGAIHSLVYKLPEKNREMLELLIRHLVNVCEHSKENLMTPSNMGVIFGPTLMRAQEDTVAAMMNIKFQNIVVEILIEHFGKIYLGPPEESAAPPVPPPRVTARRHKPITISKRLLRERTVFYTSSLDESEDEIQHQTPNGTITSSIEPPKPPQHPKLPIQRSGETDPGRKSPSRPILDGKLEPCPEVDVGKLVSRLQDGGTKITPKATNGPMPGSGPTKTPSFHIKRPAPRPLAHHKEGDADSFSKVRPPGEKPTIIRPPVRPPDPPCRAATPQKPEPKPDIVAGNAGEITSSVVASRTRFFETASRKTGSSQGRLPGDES
inactive: [1] -0.261 | filanesib -0.004 | zotarolimus -0.049 | idasanutlin -0.015 | alisertib -0.036 | gefitinib -0.002 | [3] 0.04 | pictilisib 0.242 | [4] 0.011 | crizotinib -0.06 | [5] 0.107 | [6] 0.14 | duvelisib 0.103 | tozasertib -0.035 | [7] -0.21 | doramapimod 0.26 | ispinesib 0.018
active: gandotinib -0.636

MITF (UniProt O75030)
UniProt O75030, sequence (O75030 whole entry, looked up): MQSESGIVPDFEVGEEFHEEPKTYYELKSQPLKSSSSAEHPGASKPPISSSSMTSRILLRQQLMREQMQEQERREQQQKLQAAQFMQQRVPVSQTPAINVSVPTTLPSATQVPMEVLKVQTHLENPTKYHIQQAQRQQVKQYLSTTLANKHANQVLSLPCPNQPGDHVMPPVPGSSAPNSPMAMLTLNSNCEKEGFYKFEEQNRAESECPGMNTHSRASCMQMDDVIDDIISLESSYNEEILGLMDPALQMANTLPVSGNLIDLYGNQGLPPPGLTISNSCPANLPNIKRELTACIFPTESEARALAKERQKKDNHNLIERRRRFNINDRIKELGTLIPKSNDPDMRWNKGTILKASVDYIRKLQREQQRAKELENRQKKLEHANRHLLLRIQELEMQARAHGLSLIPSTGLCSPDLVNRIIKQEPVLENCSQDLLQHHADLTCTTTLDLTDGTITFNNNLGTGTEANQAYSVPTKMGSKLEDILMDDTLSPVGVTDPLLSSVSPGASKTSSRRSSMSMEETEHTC
inactive: [1] 0.122 | filanesib 0.106 | idasanutlin -0.042 | alisertib 0.008 | gefitinib -0.13 | [3] 0 | pictilisib -0.397 | [4] 0.026 | crizotinib -0.137 | gandotinib -0.13 | doramapimod 0.006

NIPSNAP3B (UniProt Q9BS92)
UniProt Q9BS92, sequence (Q9BS92 whole entry, looked up): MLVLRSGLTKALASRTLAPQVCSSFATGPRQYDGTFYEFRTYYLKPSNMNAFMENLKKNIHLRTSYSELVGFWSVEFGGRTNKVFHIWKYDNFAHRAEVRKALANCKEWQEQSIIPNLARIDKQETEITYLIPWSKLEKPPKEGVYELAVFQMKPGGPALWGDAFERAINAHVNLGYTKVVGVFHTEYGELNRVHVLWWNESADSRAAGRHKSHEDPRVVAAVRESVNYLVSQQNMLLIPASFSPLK
inactive: [1] -0.033 | filanesib -0.168 | zotarolimus 0.013 | idasanutlin 0.046 | alisertib -0.046 | [2] -0.071 | gefitinib -0.138 | [3] 0.009 | lapatinib -0.09 | pictilisib 0.002 | [4] 0.03 | crizotinib 0.053 | [6] 0.015 | duvelisib -0.18 | gandotinib 0.082 | tozasertib -0.045 | [7] 0.039 | doramapimod -0.102

MT-ND1 (UniProt P03886)
UniProt P03886, sequence (P03886 whole entry, looked up): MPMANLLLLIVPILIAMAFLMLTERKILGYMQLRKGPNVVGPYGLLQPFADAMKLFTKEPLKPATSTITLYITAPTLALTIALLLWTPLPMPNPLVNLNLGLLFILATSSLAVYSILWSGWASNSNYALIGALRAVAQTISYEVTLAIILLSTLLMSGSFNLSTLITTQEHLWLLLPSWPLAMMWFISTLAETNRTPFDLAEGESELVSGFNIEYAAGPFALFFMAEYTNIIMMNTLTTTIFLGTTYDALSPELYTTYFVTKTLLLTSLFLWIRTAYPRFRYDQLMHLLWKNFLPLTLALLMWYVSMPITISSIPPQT
inactive: [1] -0.051 | filanesib 0.053 | zotarolimus 0.131 | idasanutlin -0.141 | alisertib -0.015 | [2] -0.152 | gefitinib 0.1 | [3] 0.051 | lapatinib -0.113 | [4] -0.011 | crizotinib -0.179 | [5] 0.287 | [6] -0.039 | duvelisib 0.241 | tozasertib 0.105 | [7] -0.081 | doramapimod 0.056 | ispinesib 0.178

MRPS16 (UniProt Q9Y3D3)
inactive: [1] -0.102 | filanesib 0.044 | zotarolimus 0.04 | alisertib 0.02 | [2] -0.054 | gefitinib -0.045 | [3] -0.011 | lapatinib 0.039 | pictilisib -0.03 | [4] 0.061 | crizotinib 0.014 | [5] 0.028 | [6] 0.159 | gandotinib -0.031 | tozasertib 0.05 | doramapimod 0.001 | ispinesib -0.266
active: idasanutlin -0.348

From the supplement of paper PMC10849652
